# Measurements as given in PubChem BioAssay (NCI).
# This is part of a sample that, as a whole, favours compounds with a hit. Of some 79,000 tested, about 15% had one in any assay. Unmarked numbers belong to inactive results. The source made the active and inactive calls. No stated cut-off is given here; in the data, active means growth inhibition above about 70%; inactive means the rest.
# Legend:
# [1] = NCI Yeast Anticancer Drug Screen. Data for the rad50 strain (AID 155);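 further: 0% = growth of vehicle-only cultures of the same strain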; conditions: S. cerevisiae rad50 strain growth inhibition; at 50.0 µM; active compounds read high
# Procedure, shortened: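 Cells are treated with compound, grown, and their growth is then scored against vehicle-only cultures of the same repair-deficient yeast strain.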
# [2] = NCI Yeast Anticancer Drug Screen. Data for the mec2-1 strain (AID 157); conditions: S. cerevisiae mec2-1 strain, at 50.0 µM, active compounds read high
# Procedure, shortened: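 Yeast mec2-1 mutant treated with compound. Readout: growth inhibition vs vehicle controls.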
# [3] = NCI Yeast Anticancer Drug Screen. Data for the sgs1 mgt1 strain (AID 161);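 further: 0% = growth of cultures given vehicle only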; conditions: S. cerevisiae sgs1 mgt1 strain, at 50.0 µM, active compounds read high
# Procedure, shortened: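 Genetically altered yeast, compound exposure, growth inhibition relative to vehicle.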
# [4] = NCI Yeast Anticancer Drug Screen. Data for the cln2 rad14 strain (AID 165);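 further: 0% = growth equal to vehicle treated cultures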; conditions: S. cerevisiae cln2 rad14 strain, at 50.0 µM, active compounds read high
# Procedure, shortened: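 cln2 rad14 yeast strain; compound exposure; growth inhibition read vs vehicle controls.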
# [5] = NCI Yeast Anticancer Drug Screen. Data for the bub3 strain (AID 167); conditions: S. cerevisiae bub3 mutant strain, at 50.0 µM, active compounds read high
# Procedure, shortened: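 Part of a panel of yeast mutants defective in DNA damage repair or cell cycle regulation. Each strain is grown with compound, and inhibition is calculated relative to solvent-treated cultures.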
# [6] = NCI Yeast Anticancer Drug Screen. Data for the mlh1 rad18 strain (AID 175); conditions: S. cerevisiae mlh1 rad18 strain growth inhibition; at 50.0 µM; active compounds read high
# Procedure, shortened: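 Yeast w/ defined DNA-repair lesions; compound exposure; growth vs vehicle controls → % inhibition.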
Structure (SMILES),growth inhibition [1],growth inhibition [2],growth inhibition [3],growth inhibition [4] [%],growth inhibition [5],growth inhibition [6]
c1ccc(Oc2c3ccccc3nc3ccccc23)cc1,2.75%,-18.4%,-13.2%,4.25,-5.7%,87.9% (active)
Cc1cc(CC(=O)NCCO)n(CCO)c(=O)c1,-7.85%,-21.5%,6.55%,6.25,-2.7%,-2.9%
O=C(O)C1CSC(c2ccccc2)N1 (stereo not drawn),1.95%,-12.8%,-4.35%,3,-5.55%,2.55%
O=C(c1ccc(Cl)cc1)N1CCCCC1,1.05%,2.85%,-17.6%,-0.65,-7.15%,-5.8%
Cc1ccc(N)c(S(=O)(=O)O)c1,-4.85%,4.35%,0.75%,-53.9,8.85%,-13.2%
COc1ccc2c(ccc[n+]2C)c1,19.6%,30.9%,3.65%,19.2,-15.7%,-25.4%
COC1C(=O)CCC2(CO2)C1(O)C1(C)OC1CCC(C)C (stereo not drawn),-27.1%,-42.4%,-18.5%,-3.85,-16.1%,-4.55%
CN(CCCN(C)CCC1CCCCC1)CCC1CCCCC1,11.2%,-1.05%,0.1%,54.8,2.15%,7.7%
ON1CCCC1,-1.35%,-4.15%,-8.9%,-6.6,6.4%,1.5%
C=CCNC(=S)N/C=C(/C(=O)c1ccccc1)c1ccccc1,-53.6%,-23.8%,-45.2%,-31.5,-20.4%,-53.6%
CCN(CC)c1ccc2nc3ccc(N=Nc4ccc(N(C)C)cc4)cc3[n+](-c3ccccc3)c2c1,42.5%,52.5%,57.7%,54.9,39.5%,38.9%
C(=C\c1ccncc1)/c1ccncc1,27.9%,-7.2%,6.45%,-0.55,7.8%,23.6%
OCCc1ccc(Cl)cc1,10.8%,8.15%,9.7%,15.3,-1.3%,7.9%
C=COC(=O)CCOCC(CC)CCCC (stereo not drawn),-6.1%,-15.1%,8.95%,-6.2,-4.55%,-6.55%
COc1ccc(NNS(=O)(=O)O)cc1,1.45%,4.7%,21.7%,-10.8,-1.65%,4%
CC(c1ccccc1)N(C)C (stereo not drawn),12.7%,-1.8%,0.4%,7.6,5.9%,1.6%
OC1Cc2ccccc2C1,-32.5%,-26.4%,-17.6%,-31.8,-28.1%,-18.6%

Structure (SMILES),growth inhibition [1],growth inhibition [2],growth inhibition [3],growth inhibition [4] [%],growth inhibition [5],growth inhibition [6]
COc1cc(C(=O)NC(=S)NCc2ccncc2)cc(OC)c1OC,9.6%,4.75%,-4.65%,-11.2,34.2%,19.7%
CCOC(=O)c1cc(C)[nH]c(=O)c1C#N,-12.2%,-3.1%,-5.1%,-5.1,4.55%,2.65%
CC(C)c1ncc([N+](=O)[O-])n1C,-13.2%,2.9%,-16.6%,-30.1,6.15%,8.75%
Cc1ccc(S(=O)(=O)CCCl)cc1,6.8%,-7.35%,-21.9%,-31.2,5.3%,7.85%
N#CC1(O)CCCCC1,42.6%,10.6%,14.7%,23.2,17.9%,28.4%
COc1ccc(/C=N/NC(=O)COCC(=O)N/N=C/c2ccc(OC)cc2)cc1,-34.6%,-47.7%,-15.4%,2.5,-33%,-25.6%
CC(=O)NC(CCc1ccc(Cl)c(Cl)c1)c1cccc(O)c(=O)c1 (stereo not drawn),88.9% (active),92% (active),86% (active),63.7,82.5% (active),88.9% (active)
NNC(=O)c1ccccc1N,-1.8%,4.35%,27.1%,-11.2,-2%,-1.55%
NC(=S)c1c(N)n(C2OC(CO)C(O)C2O)c2ncnc(N)c12 (stereo not drawn),7.2%,-9.7%,7.1%,-3.15,-5.5%,2.55%
Cc1cc(C(=O)NN)c(C#N)c(=O)[nH]1,2.2%,-5.55%,-2.15%,-17.5,2.6%,-0.5%
NC(=O)c1cc2c3ccccc3ccn2c1-c1ccccc1,35.8%,27.2%,46.7%,62.6,64%,60%
O=C(O)c1ccccc1Cc1ccc2c(c1)CCCC2,17.4%,12.2%,-4.6%,-28.9,25.7%,47.3%
C=CCOc1ccc(Cl)cc1Cl,1.65%,-4.4%,-0.45%,4.6,6.65%,-1.75%
N#C/C(=C\c1ccc2c(c1)OCO2)c1ccccc1,10.4%,-0.7%,3.15%,10.2,1.95%,24.1%
Cn1c(=O)c2[nH]c(CC(=O)O)nc2n(C)c1=O,29.5%,11%,33.8%,22.8,0.85%,24.1%
CCOC(=O)C(COS(C)(=O)=O)(COS(C)(=O)=O)C(=O)OCC,-24.4%,-22.9%,-21.4%,-2.05,-2.35%,-6.1%
